Drawing on PubChem BioAssay, this text covers composite z-score and z-score for 5 molecules.

The nature of assay [1]: compounds binding Alexa647 anti-His antibody – biochemical, small-molecule microarray, 635 nm fluorescence, artefact control for SMM control protein annotation, primary screen (AID 1128).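 Note: score merges feature fluorescence with signal-to-noise for each printed compound spot.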 Conditions: higher = more signal.
The subject of assay [2] is Human papillomavirus type 1a E7 protein (residues 1-88). Kind of assay: HPV1a E7 small-molecule binders, primary screen, biochemical, small-molecule microarray, residues 1-88, 635 nm (AID 1129). To be noted: small-molecule microarray binding, fluorescence 635 nm; higher = more signal.
The target of assay [3] is Focal adhesion kinase 1 (Homo sapiens) (UniProt Q05397). Kind of assay: PTK2 protein binding on printed compound slides – biochemical, small-molecule microarray, 635/667 nm fluorescence, BSA, DTT, primary screen (AID 1130).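 Note: composite of spot emission at 667 nm and signal to noise over triplicate slides.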 To be noted: 635 nm fluorescence, higher = more signal.
Assay [4] deals with Fibrinogen (Alexa647-labelled). In words: Alexa647-fibrinogen binding to printed small molecules – biochemical, small-molecule microarray, 635/667 nm fluorescence, artefact control for SMM control-protein annotation, profiling panel (AID 1131).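 Note: z-score merges 667 nm fluorescence with per-spot signal-to-noise over triplicate slides.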 To be noted: fibrinogen-A647 binding fluorescence, higher = more signal.
In assay [5] the target is Follistatin (Homo sapiens) (UniProt P19883). In words: FST protein binding to printed compounds – biochemical, small-molecule microarray, 635/667 nm fluorescence, primary screen (AID 1132). Conditions: 635 nm fluorescence, higher = more signal.
Assay [6] deals with Fibroblast growth factor 2 (Homo sapiens) (UniProt P09038). Kind of assay: basic fibroblast growth factor binding to printed compounds – biochemical, small-molecule microarray, 635/667 nm fluorescence, primary screen (AID 1133). To be noted: FGF2, fluorescence 635/667, higher = more signal.
Assay [7] can be described thus: JC-1 mitochondrial potential readout, lung cancer cells – cell-based, A549, JC-1 fluorescence, basal, 24 h, 100 nL, profiling panel (AID 1138).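 Note: A549 lung adenocarcinoma cells under basal conditions with no added stimulus; test concentration not given here.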 Conditions: higher = more signal.
Assay [8] deals with Lefty1. In words: Lefty1 protein binding to printed compounds – biochemical, small-molecule microarray, 635/667 nm fluorescence, primary screen (AID 1139). To be noted: fluorescence 635/667, higher = more signal.
For assay [9], the system named is wheat germ agglutinin (Triticum aestivum), Alexa647-labelled. Kind of assay: Alexa647-WGA lectin binding to printed small molecules – biochemical, small-molecule microarray, 635/667 nm fluorescence, artefact control for SMM control-protein annotation, profiling panel (AID 1140).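 Note: score merges 667 nm feature emission with signal to noise over triplicate slides.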 To be noted: WGA-A647 binding, 635 nm fluorescence, higher = more signal.
Assay [10] deals with Luciferin 4-monooxygenase (Photinus pyralis) (UniProt P08659). Kind of assay: inhibition of purified Photinus pyralis luciferase – biochemical, luminescence, purified enzyme, 2006 set, primary screen (AID 1141).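 Note: cell-free assay with purified firefly luciferase at 100 ng per well in PBS; test concentration not given here.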 Conditions: purified firefly luciferase, SteadyGlo luminescence, 30 min; higher = more signal, called active from +8 up or from −8 down.
Assay [11] relates to Wnt5a (protein binding on small-molecule microarray). In words: small molecules binding Wnt5a protein – biophysical, small-molecule microarray, 635/667 nm fluorescence, primary screen (AID 1142).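 Note: fluorescence read at 667 nm with signal to noise per printed feature.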 To be noted: 635 nm fluorescence, higher = more signal.
Assay [12] can be described thus: ATP-based viability of Huh7 replicon cells – cell-based, CellTiter-Glo luminescence, basal, 48 h, cytotoxicity control for HCV replication inhibitor project, primary screen (AID 1143).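 Note: Huh7 hepatoma cells carrying a hepatitis C replication reporter with no stimulus; test concentration not given here.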 To be noted: higher = more signal, called active from +8 up or from −8 down. For orientation: In antiviral work, replicon cells carry a viral genome segment that copies itself.
The nature of assay [13]: Pseudomonas biofilm growth suppression – PAO1 strain, BacTiter-Glo luminescence, LB-PBS, primary screen (AID 1144). To be noted: P. aeruginosa PAO1 biofilm, 12 h, higher = more signal.
The nature of assay [14]: basal CRE-LacZ reporter activity in PC12 – cell-based, unstimulated, primary screen (AID 1145). To be noted: no forskolin, luminescence, 4.5 h, higher = more signal, called active from +8 up or from −8 down.
Assay [15] is described as follows: forskolin-driven CRE-LacZ activity in PC12 – cell-based, CRE-LacZ reporter, forskolin-stimulated, primary screen (AID 1146).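 Note: PC12 cells with 6xCRE LacZ reporter stimulated by forskolin 10 µM; beta-galactosidase reporter signal reflecting CREB driven transcription.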 To be noted: luminescence, 4.5 h, higher = more signal, called active from +8 up or from −8 down.
The target of assay [16] is Streptavidin (Streptomyces avidinii) (UniProt P22629). In words: compounds binding control protein streptavidin – biophysical, small-molecule microarray, 635/667 nm fluorescence, artefact control for SMM compound annotation, primary screen (AID 1147).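 Note: signal reflects streptavidin binding to arrayed compounds as a control protein.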 To be noted: higher = more signal.
Assay [17] can be described thus: probe aInhba binding on compound microarray – biochemical, small-molecule microarray, 635/667 nm fluorescence, primary screen (AID 1148).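 Note: score merges 667nm spot fluorescence with signal-to-noise for antibody binding to printed compounds.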 To be noted: higher = more signal.
For assay [18], the target named is Torsin-1A (Homo sapiens) (UniProt O14656). Kind of assay: TOR1A wild-type binding on microarray – cell lysate, small-molecule microarray, lysate, 635/667 nm, primary screen (AID 1149). To be noted: COS7 hTOR1A-WT lysate, 635 nm fluorescence, higher = more signal.
Assay [19] has the same target. In words: torsin A mutant lysate binding on microarrays – cell lysate, small-molecule microarray, COS7 lysate, 635/667 nm fluorescence, primary screen (AID 1150).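 Note: score pools 667 nm emission and signal to noise measuring lysate protein binding.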 Conditions: COS7 hTOR1A mutant lysate, 635 nm fluorescence, higher = more signal.
The test system of assay [20] is Sonic hedgehog protein (Shh). In words: Sonic hedgehog microarray binding compounds – biochemical, small-molecule microarray, 635/667 nm fluorescence, primary screen (AID 1151).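 Note: Shh protein binding to compounds spotted on small-molecule microarray slides; score combines spot fluorescence intensity with signal-to-noise across triplicate slides.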 Conditions: 635 nm fluorescence, higher = more signal.

The source made the active and inactive calls. Unless noted, the rule behind the calls is not given here.

Sequence of Torsin-1A (Homo sapiens) (O14656 whole entry, looked up): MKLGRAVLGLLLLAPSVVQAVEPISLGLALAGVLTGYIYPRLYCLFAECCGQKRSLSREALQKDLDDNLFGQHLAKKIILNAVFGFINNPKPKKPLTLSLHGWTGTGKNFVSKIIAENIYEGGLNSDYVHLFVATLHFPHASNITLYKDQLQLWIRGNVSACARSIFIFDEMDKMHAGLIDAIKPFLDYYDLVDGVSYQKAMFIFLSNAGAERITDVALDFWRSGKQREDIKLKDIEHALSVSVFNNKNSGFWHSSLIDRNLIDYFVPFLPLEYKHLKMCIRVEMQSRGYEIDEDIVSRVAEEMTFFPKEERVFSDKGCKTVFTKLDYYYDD
Sequence of Streptavidin (Streptomyces avidinii) (P22629 whole entry, looked up): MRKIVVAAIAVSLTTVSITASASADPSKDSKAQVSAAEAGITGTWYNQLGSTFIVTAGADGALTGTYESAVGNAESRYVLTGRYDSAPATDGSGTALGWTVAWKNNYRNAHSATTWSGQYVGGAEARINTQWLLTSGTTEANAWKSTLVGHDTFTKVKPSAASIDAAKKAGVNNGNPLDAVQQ
Sequence of Luciferin 4-monooxygenase (Photinus pyralis) (P08659 whole entry, looked up): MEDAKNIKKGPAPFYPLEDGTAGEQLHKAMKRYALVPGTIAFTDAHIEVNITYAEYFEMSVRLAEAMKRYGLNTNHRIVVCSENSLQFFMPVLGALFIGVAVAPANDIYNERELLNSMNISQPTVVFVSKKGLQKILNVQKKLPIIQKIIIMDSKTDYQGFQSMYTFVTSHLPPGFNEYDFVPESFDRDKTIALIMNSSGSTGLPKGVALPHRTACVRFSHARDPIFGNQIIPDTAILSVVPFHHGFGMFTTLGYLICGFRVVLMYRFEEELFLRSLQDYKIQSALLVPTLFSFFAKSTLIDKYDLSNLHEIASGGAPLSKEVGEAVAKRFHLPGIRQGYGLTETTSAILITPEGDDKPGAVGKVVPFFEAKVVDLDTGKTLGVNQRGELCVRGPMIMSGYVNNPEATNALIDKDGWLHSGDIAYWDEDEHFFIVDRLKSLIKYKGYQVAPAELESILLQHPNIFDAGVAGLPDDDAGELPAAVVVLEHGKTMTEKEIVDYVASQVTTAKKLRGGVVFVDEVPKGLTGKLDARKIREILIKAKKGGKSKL
Sequence of Fibroblast growth factor 2 (Homo sapiens) (P09038 whole entry, looked up): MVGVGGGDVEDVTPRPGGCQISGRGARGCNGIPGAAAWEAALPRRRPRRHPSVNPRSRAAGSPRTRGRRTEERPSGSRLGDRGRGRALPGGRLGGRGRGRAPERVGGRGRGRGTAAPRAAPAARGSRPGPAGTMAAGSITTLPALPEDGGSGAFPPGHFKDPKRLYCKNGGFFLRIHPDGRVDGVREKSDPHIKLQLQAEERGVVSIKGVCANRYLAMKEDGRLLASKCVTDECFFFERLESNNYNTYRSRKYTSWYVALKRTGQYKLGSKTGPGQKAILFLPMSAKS
Sequence of Focal adhesion kinase 1 (Homo sapiens) (Q05397 whole entry, looked up): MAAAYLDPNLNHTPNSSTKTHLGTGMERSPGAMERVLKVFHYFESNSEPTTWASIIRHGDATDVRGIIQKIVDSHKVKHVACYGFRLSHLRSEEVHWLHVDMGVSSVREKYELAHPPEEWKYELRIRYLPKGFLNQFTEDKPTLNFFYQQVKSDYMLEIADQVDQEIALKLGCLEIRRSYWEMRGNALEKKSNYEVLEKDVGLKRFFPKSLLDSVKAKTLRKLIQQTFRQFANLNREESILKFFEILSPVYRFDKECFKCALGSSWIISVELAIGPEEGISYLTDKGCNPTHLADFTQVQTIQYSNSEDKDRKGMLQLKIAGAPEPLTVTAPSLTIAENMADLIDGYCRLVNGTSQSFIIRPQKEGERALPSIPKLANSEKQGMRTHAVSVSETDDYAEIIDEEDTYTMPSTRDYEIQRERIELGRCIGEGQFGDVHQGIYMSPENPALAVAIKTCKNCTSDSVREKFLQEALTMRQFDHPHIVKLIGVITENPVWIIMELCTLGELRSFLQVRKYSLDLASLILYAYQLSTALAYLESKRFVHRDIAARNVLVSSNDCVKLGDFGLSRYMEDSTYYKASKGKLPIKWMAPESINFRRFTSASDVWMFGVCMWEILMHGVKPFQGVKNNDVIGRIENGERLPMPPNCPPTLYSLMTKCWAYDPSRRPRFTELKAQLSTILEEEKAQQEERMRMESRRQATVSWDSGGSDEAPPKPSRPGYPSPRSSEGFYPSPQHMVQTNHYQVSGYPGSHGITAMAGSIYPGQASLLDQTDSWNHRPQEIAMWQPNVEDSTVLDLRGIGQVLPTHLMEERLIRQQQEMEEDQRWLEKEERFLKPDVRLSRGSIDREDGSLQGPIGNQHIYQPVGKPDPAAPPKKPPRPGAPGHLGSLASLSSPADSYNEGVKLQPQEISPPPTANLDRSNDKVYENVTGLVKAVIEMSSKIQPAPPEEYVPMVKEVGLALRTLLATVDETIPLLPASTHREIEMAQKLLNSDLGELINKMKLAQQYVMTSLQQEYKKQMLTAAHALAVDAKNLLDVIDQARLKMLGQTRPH
Sequence of Follistatin (Homo sapiens) (P19883 whole entry, looked up): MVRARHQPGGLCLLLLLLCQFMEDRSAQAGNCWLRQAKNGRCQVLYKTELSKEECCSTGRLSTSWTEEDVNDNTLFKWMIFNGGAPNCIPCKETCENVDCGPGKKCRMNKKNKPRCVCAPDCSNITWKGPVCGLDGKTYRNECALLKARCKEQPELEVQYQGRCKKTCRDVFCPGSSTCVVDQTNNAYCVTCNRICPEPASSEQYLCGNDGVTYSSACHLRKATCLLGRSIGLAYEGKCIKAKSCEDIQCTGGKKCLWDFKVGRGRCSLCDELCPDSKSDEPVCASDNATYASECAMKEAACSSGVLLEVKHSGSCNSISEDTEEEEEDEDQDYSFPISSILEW

On to `COc1cc2c(cc1O)C(c1ccc(CN3CCCC3)cc1)N(C)CC2` (stereo not given), for which the composite z-score in assay [1] is -1.52; in assay [2], -2.03; in assay [3] it was -0.489; in assay [4], 0.109; in assay [5] it was -0.843; in [6] it was -0.324. For the same molecule, the composite z-score in assay [8] is -1.17; in assay [9] it was 0.434; in assay [11] it was -0.0821; in assay [16] it was -0.317; in assay [17], -0.237; in assay [18], -0.508. Besides, the composite z-score is 0.081 in assay [19] and -0.0838 in assay [20]. Also, the z-score in [7] is 0.563; in [10] it was -0.831 (inactive); in [12], -0.383 (inactive); in assay [13], 0.374 (inactive); in assay [14], -0.231 (inactive); in assay [15], -0.0347 (inactive).

`O=c1cccc(-c2ccc(F)cc2)o1`: the composite z-score is 0.198 in assay [1]; 0.734 in [2]; 0.111 in assay [3]; -0.191 in assay [4]; 0.456 in assay [5]; 0.898 in [6]. Further, the composite z-score in assay [8] amounted to 0.571; in assay [9], 0.62; in assay [11], 0.0405; in assay [16] it was 0.386; in assay [17], 0.179; in [18] it was 0.309. For the same molecule, the figures for the composite z-score in assay [19] and in assay [20] were 0.0586 and 0.559, respectively. Also, the z-score in assay [7] is -0.0822; in assay [10] it was 1.73 (inactive); in assay [12], 0.0779 (inactive); in assay [13], -0.291 (inactive); in assay [14], -0.433 (inactive); in [15], 1.01 (inactive).

Take `CCOC(=O)C1=C[C@@H](c2ccccc2)N(S(=O)(=O)c2ccc(C)cc2)[C@H]1c1ccccc1`: the composite z-score in [1] is 0.421; in assay [2] it was 0.574; in assay [3], 0.681; in assay [4] it was -0.276; in [5] it was 0.379; in [6] it was 0.466. Further, the composite z-score in [8] was 0.543; in assay [9] it was 0.197; in assay [11], 0.202; in assay [16], 1.1; in assay [17], 0.0925; in assay [18], 0.0157. The composite z-score amounted to 0.176 in assay [19] and 0.212 in assay [20]. The z-score in [7] was 1.47; in [10] it was 1.94 (inactive); in [12] it was -1.91 (inactive); in [13] it was -0.42 (inactive); in assay [14] it was -0.275 (inactive); in assay [15], 0.294 (inactive).

Regarding `C=CC[C@H](OC(=O)Nc1ccc(SC)cc1)c1ccc(OCCO)cc1`, the composite z-score was 0.299 in [1]; -0.444 in [2]; -0.452 in assay [3]; -1.96 in assay [4]; 0.734 in assay [5]; 0.144 in assay [6]. In addition, the composite z-score was 0.34 in assay [8]; 0.61 in assay [9]; -0.348 in assay [11]; -0.707 in assay [16]; -0.112 in assay [17]; 0.25 in assay [18]. Moreover, the composite z-score is 0.154 in [19] and 1.68 in assay [20]. Also, the z-score in assay [7] is 0.08; in [10], -1.93 (inactive); in assay [12], -2.69 (inactive); in assay [13] it was -0.982 (inactive); in assay [14], 8.61 (active); in assay [15], 0.938 (inactive).

With `O=C(O)[C@@H]1C[C@@H]2C(=O)N3CCC[C@H]3C(=O)N2[C@@H]1c1cccc(OCCO)c1`, the composite z-score in assay [1] was 3.41; in [2], 1.31; in assay [3], 2.47; in assay [4], 0.977; in assay [5], 1.41; in assay [6], 1.4. Also, the composite z-score in assay [8] stood at 1.7; in [9] it was 1.69; in [11], 1.25; in assay [16], 3.76; in assay [17] it was 1.95; in [18], 2.99. For the same molecule, the composite z-score in assay [19] was 2.12; in assay [20], 2.02. Besides, the z-score is 0.729 in assay [7]; -0.485 (inactive) in [10]; -0.0592 (inactive) in assay [12]; 1.36 (inactive) in assay [13]; 0.143 (inactive) in assay [14]; -0.382 (inactive) in [15].
